Source: PubChem BioAssay
Sa growth inh = S. aureus growth inhibition at 42 and 30 °C, primary screen, LtaS inhibitor project, RN4220, two temperatures; OD600, 20 h, 42 °C; active compounds read low; relative growth, % (no concentration beside the values); actives 0.53% (n = 170,000); AID 720641, 2013;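 active means relative growth at most 50% at the other temperature and 20+ points below 30 °C, or under 10% at both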
S aureus helic = inhibitors of S. aureus replicative helicase, primary screen, biochemical, fluorescence unwinding readout; replicative DNA helicase (DnaC/DnaB), Staphylococcus aureus; purified S. aureus helicase, fluorescence unwinding assay; inhibition, % (no concentration beside the values); actives 0.05% (n = 120,000); in the data active means inhibition above about 25%, passing the limit was not always enough;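 further: 0% = mean of negative control wells and 100% = mean of positive control wells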
Numbers without * were called inactive. The entries come from a sample that favours hits as a whole.

Results for CCc1nn(CCCC(=O)NCc2ccc(OC)cc2)c(=O)c2cc3occc3n12 ?
Sa growth inh: 87.1; S aureus helic: 9.0

What do the screens show for `CCc1ccc(NC(=O)C2CC3CCCN3C23C(=O)Nc2ccccc23)cc1` (stereo not given)?
Sa growth inh: 105.7; S aureus helic: -32.0

How did Cc1ccc(S(=O)(=O)NCCc2csc(-c3ccc(Cl)cc3)n2)cc1 do in these assays?
Sa growth inh: 93.1

Results for Nc1nc(-c2sc3nc4c(cc3c2N)CCC4)nc(N2CCOCC2)n1 ?
Sa growth inh: 88.3; S aureus helic: 8.0

Results for CC(C)(C)NC1=C(n2nnc3ccccc32)C(=O)c2ccccc2C1=O ?
S aureus helic: -26.0

Results for COC(=O)[C@@H]1CC(=O)O[C@H](C)C/C=C/C=C/[C@H](O)[C@H](C)C[C@H](CC=O)[C@H](OC2O[C@H](C)[C@@H](OC3C[C@@](C)(O)[C@@H](OC(=O)CC(C)C)[C@H](C)O3)[C@H](N(C)C)[C@H]2O)[C@H]1OC (stereo not given in full) ?
Sa growth inh: -0.6*

Results for CCn1cc(C(=O)O)c(=O)c2cc(F)c(N3CCNC(C)C3)c(F)c21 (stereo not given) ?
Sa growth inh: -0.6*

Results for O=C(O)c1cc2c(nc3ccccn32)s1 ?
Sa growth inh: 96.5; S aureus helic: 40.0

What do the screens show for `c1ccc(-c2ccc(C(c3ccccc3)n3ccnc3)cc2)cc1` (stereo not given)?
Sa growth inh: 1.6*

How did O=C(NCCc1ccccc1)c1ccc(CS(=O)Cc2cccc(Cl)c2)o1 (stereo not given) do in these assays?
Sa growth inh: 86.4; S aureus helic: 2.0

What do the screens show for `Oc1c(C(c2ccc(F)cc2)N2CCCCC2)ccc2cccnc12` (stereo not given)?
Sa growth inh: 102.6; S aureus helic: -10.0

Results for CC1=C(c2ccccc2)S(=O)(=O)NC1=NC1CCN(Cc2ccccc2)CC1 ?
Sa growth inh: 83.7; S aureus helic: 16.0

How did N#CCCN(Cc1ccccc1)C(=O)C1CCN(c2nccc(C(F)(F)F)n2)CC1 do in these assays?
Sa growth inh: 94.1

Results for CCSc1nnc(-c2ccc(Cl)cc2)o1 ?
Sa growth inh: 125.6; S aureus helic: 1.0

How did CS(=O)(=O)c1ccc([C@@H](O)[C@@H](CF)NC(=O)C(Cl)Cl)cc1 do in these assays?
Sa growth inh: -0.4*

What do the screens show for `O=C1CCCC/C1=C/Nc1ccccc1C(=O)O`?
Sa growth inh: 97.4; S aureus helic: 16.0

Results for CC[n+]1c(C)sc2cc(SC)c(OC)cc21 ?
Sa growth inh: 1.8*; S aureus helic: 10.0

How did N#CC(C#N)=NNc1ccc(F)cc1C(F)(F)F do in these assays?
Sa growth inh: -0.7*; S aureus helic: -9.0

What do the screens show for `Cc1ccc(-n2nnnc2S(C)(=O)=O)c(C)c1`?
Sa growth inh: 76.2; S aureus helic: 12.0

How did O=C(Nc1ccccc1)Nc1nnc(C(F)(F)F)s1 do in these assays?
Sa growth inh: 1.1*

How did CO[C@@H]1[C@@H](OC(N)=O)[C@@H](O)[C@H](Oc2ccc3c(O)c(NC(=O)c4ccc(O)c(CC=C(C)C)c4)c(=O)oc3c2C)OC1(C)C do in these assays?
Sa growth inh: -0.8*

Results for Cc1cccc(Nc2cc(=O)[nH]c(=O)[nH]2)c1 ?
Sa growth inh: 69.0; S aureus helic: -7.0

Results for Cc1cc(-c2ccc(C)c(S(=O)(=O)N(CC(C)C)CC(C)C)c2)on1 ?
Sa growth inh: 85.8; S aureus helic: 10.0

What do the screens show for `COc1cc2c(cc1OC)CN(CC#N)CC2`?
Sa growth inh: 84.3; S aureus helic: 14.0

Results for CCCCCN1C(C(=O)c2ccccc2)=C(NC(C)=O)c2ccccc2S1(=O)=O ?
Sa growth inh: 111.6

Results for CCCCN1C(C(=O)c2ccccc2)=C(OC(=O)CC)c2ccccc2S1(=O)=O ?
Sa growth inh: 8.2*

How did O=C(O)CCCc1nc2ccccc2s1 do in these assays?
Sa growth inh: 97.2; S aureus helic: 6.0

How did NC(=O)N/N=C/c1ccc(-c2ccc(SC(F)F)cc2)o1 do in these assays?
Sa growth inh: 101.1; S aureus helic: -4.0

What do the screens show for `C=CCN(CC=C)Cn1nc(-c2c[nH]c3ccccc23)oc1=S`?
Sa growth inh: 42.7*; S aureus helic: -7.0

Results for CN(C)Cc1ccc2ccc3cccc4ccc1c2c34 ?
Sa growth inh: 69.5; S aureus helic: 50.0*

What do the screens show for `C[n+]1ccc(/C=C/c2ccccc2F)c2ccccc21`?
Sa growth inh: 6.9; S aureus helic: 25.0

What do the screens show for `CN(C)CC(C)(C)NS(=O)(=O)c1ccccc1`?
Sa growth inh: 117.8; S aureus helic: -21.0

How did CCC(CC)NC(=O)c1ccc[nH]c1=S do in these assays?
Sa growth inh: 56.5; S aureus helic: 4.0

What do the screens show for `CC1COc2c(N3CCN(C)CC3)c(F)cc3c(=O)c(C(=O)N4CCN(S(=O)(=O)c5ccccc5)CC4)cn1c23` (stereo not given)?
Sa growth inh: 89.9; S aureus helic: -9.0

What do the screens show for `O=C1/C(=C/c2cccnc2)SC(=S)N1C1CCCC1`?
Sa growth inh: 7.2*; S aureus helic: 8.0

Results for O/N=C/c1ccco1 ?
Sa growth inh: 110.2; S aureus helic: 12.0

What do the screens show for `CC(C)CC(NC(=O)c1ccc(C23CC4CC(CC(C4)C2)C3)cc1)C(=O)NCc1cccnc1` (stereo not given)?
Sa growth inh: 94.9; S aureus helic: 9.0

How did Cc1ccc(NC(=O)c2ccc(=O)n(CC(=O)Nc3cccc(C)c3)n2)cc1 do in these assays?
Sa growth inh: 114.2

How did CCN1CCN(Cc2ccc(NC(=O)C3CCCN(S(=O)(=O)N4CCC5(CC4)OCCO5)C3)cc2)CC1 (stereo not given) do in these assays?
Sa growth inh: 95.7; S aureus helic: -24.0

How did CC(=O)Nn1cnc2ccccc21 do in these assays?
Sa growth inh: 106.4; S aureus helic: -14.0

How did CCOC(=O)N1CCC(NC(=O)c2ccc(Cn3c(=O)[nH]c4cc(OCC)c(OCC)cc4c3=O)cc2)CC1 do in these assays?
Sa growth inh: 87.5; S aureus helic: 8.0

Results for Cc1c(Sc2ccc(Cl)cc2)cnn1C(=O)Nc1cccc(C(F)(F)F)c1 ?
Sa growth inh: 4.5*

What do the screens show for `Clc1cc2c(c3ncccc13)OCN(CCC1=CCCCC1)C2`?
Sa growth inh: 0.1*; S aureus helic: 11.0

Results for CC(C)C1O/C(=N\C(=O)Nc2ccc(Cl)c(Cl)c2)NC1=O (stereo not given) ?
Sa growth inh: 0.5*; S aureus helic: -3.0

Results for Nc1nc2ccc(S(=O)(=O)c3ccccc3)cc2[nH]1 ?
Sa growth inh: 84.8; S aureus helic: 13.0

Results for Oc1nc2c(Cl)c(Cl)c(Cl)cc2o1 ?
Sa growth inh: -1.2*; S aureus helic: 30.0

Results for CCc1ccc(-c2cc(C)no2)cc1S(=O)(=O)NCCCN1CCC(C)CC1 ?
Sa growth inh: 87.5; S aureus helic: 9.0

How did Cc1ccc(S(=O)(=O)/N=C2/C=C(Sc3ncn[nH]3)C(=O)c3ccccc32)cc1 do in these assays?
Sa growth inh: 2.1*; S aureus helic: 23.0

What do the screens show for `C=CCn1c(=O)c2ccc(C(=O)NCc3ccccc3)cc2n(Cc2ccccc2C#N)c1=O`?
Sa growth inh: 83.0; S aureus helic: 5.0

Results for O=C1NCCN1C(=O)NC1CCCCC1 ?
Sa growth inh: 84.6; S aureus helic: 4.0

What do the screens show for `C/C(=N\OC(=O)c1ccccc1)c1cc(-c2ccccc2)no1`?
Sa growth inh: 100.9; S aureus helic: 3.0

Results for CS(=O)(=O)c1ncc(Cl)c(C(=O)N2CCN(C(c3ccccc3)c3ccccc3)CC2)n1 ?
Sa growth inh: 4.2*; S aureus helic: -15.0
